# This is a sample that favours compounds with a hit; in the whole collection about 7.5% have one here.
# KinaseGlo FLuc = Kinase-Glo luciferase inhibition (counter-screen); AID 1379; Kinase-Glo luciferase, ATP luminescence, 8 min; actives 0.28% (n = 200,000); Potency, µM (doses to about 38.3 µM), without a hit: at the highest dose activity change, negative = inhibition, actives largely listed as inhibitors; note: % is set by controls: 0 for no effect and ±100 for the full control effect; nearly all actives have a fitted effect of over 60% in size
#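 Substrate mix (final 50 mM imidazole pH 7.2, 50 mM KCl, 7 mM MgCl2, 10 uM ATP, 0.01% Tween 20, 0.05% BSA) plus pin-tool compound, then Kinase-Glo detection mix; 8 min ambient, luminescence read.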
# FLuc counter = counter-screen for miR-21 project: firefly luciferase inhibitors or activators; P08659; purified FLuc, Km substrates, luminescence inhibition; Potency, µM (titrated, usually from 57.5 µM), for the others: at the highest dose activity change, negative = inhibition, hits mostly inhibitors; actives 6.9% (n = 360,000);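 note: plate controls were vehicle for no effect and reference inhibitor for full effect; nearly all actives have a fitted effect of over 55% in size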
# Target sequence (P08659 whole entry, looked up): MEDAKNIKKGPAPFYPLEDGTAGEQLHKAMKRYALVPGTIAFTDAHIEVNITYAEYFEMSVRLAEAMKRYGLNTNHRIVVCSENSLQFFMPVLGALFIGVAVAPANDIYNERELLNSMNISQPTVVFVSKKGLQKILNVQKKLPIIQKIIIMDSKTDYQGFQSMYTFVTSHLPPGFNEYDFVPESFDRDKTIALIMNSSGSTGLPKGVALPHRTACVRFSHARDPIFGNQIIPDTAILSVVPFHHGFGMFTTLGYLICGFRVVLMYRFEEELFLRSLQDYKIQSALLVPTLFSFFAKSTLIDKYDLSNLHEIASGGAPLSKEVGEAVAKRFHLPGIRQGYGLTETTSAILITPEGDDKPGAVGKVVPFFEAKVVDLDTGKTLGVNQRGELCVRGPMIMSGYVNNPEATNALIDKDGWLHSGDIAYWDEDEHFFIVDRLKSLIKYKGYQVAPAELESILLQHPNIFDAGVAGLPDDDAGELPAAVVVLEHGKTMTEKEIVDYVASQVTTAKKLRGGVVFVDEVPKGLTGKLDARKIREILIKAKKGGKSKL
#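 Purified P. pyralis luciferase (10nM final) with 10uM D-luciferin and 10uM ATP (Km levels) in 50mM Tris acetate pH 7.5, 10mM Mg acetate, 0.01% Tween-20, 0.05% BSA; qHTS 6-point titration, ~60 µM downward; luminescence read.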
# ELG1 genotox = genotoxicity induction in ELG1-luciferase HEK293T cells; HEK293T ELG1-luciferase reporter, luminescence, 16 h; Potency, µM (highest dose often 46 µM), for inactives: top-dose activity change, positive = activation, hits mostly activators; actives 1.3% (n = 330,000); note: % of control where 0% means no effect; nearly all actives have a fitted effect of over 60% in size
#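 Screening used a luciferase reporter fused to human ELG1 in HEK293T cells. Luminescence was read on a CCD plate imager after 16 hr exposure and 30 min ONE-Glo incubation.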
# Rab9 promoter act = Rab9 promoter activation | Huh7 Rab9 promoter-luciferase reporter, luminescence, 24 h | Potency, µM (series often up to 9.22 µM), inactives show at the top dose activation, negative = inhibition, usual class: activators | actives 2.8% (n = 320,000) | AID 485297; note: % of control where 0% means no effect; nearly all actives have a fitted effect of over 60% in size
#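 Cells were plated at 1500 per well in reduced-serum medium with 10% FBS and left 2 h. Compound in DMSO was then added for 24 h at 37 °C. Reporter signal was read by luminescence after 10 min with luciferase detection reagent.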
# SMN2 splice up = increases expression of the SMN2 splice variant; HEK293 SMN2-luciferase splicing reporter, luminescence, 30-36 h; Potency, µM (titrated, usually from 46.1 µM), for inactives: at the top dose activity change, positive = activation, actives largely listed as activators; actives 2.8% (n = 210,000); note: % of control where 0% means no effect; nearly all actives have a fitted effect of over 55% in size
#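 HEK293 cells carry an SMN2 […]–luciferase reporter in which exon 7 inclusion puts luciferase in frame. Cells were plated 10-12 h before compound addition, then incubated 30-36 h at 37C. ONE-Glo luminescence was read; sodium butyrate at 4.5 mM final served as control.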
# NPC1 promoter act = activators of NPC1 promoter | Huh7 NPC1 promoter luciferase reporter, 24 h | Potency, µM (titrated, usually from 9.22 µM), inactives show top-dose activation, actives largely listed as activators | actives 2.4% (n = 320,000); note: % of control where 0% means no effect; nearly all actives have a fitted effect of over 60% in size
#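 Compounds in DMSO were transferred onto Huh7 NPC1-luciferase reporter cells pre-incubated 2 h; after 24 h at 37 °C, Amplite reagent was dispensed and luminescence recorded 10 min later.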
# * hit, by the source's call; ? = inconclusive; · = no result given; [ ] = another dose, or the depositor's remark. Calls come from the whole dose curve; as a rule, active = well fitted curve in the direction sought with a large enough effect; inconclusive = small, poorly fitted or top-dose-only effect, or another doubt; inactive = no such curve, though single readings can be large; an effect the other way counts as inactive or inconclusive. Potency is the fitted concentration of half-maximal effect.
SMILES,KinaseGlo FLuc,FLuc counter,ELG1 genotox,Rab9 promoter act,SMN2 splice up,NPC1 promoter act
Cc1ccc(NC(=O)c2ccc(F)cc2)cc1S(=O)(=O)N1CCCCCC1,4%,?,-10%,-10%,-36%,3%
O=C(/C=C/c1c(F)cccc1Cl)Nc1ccncc1,0%,7.6µM*,16%,?,-23%,29%
CCn1c(Cc2ccc(OC)cc2)nc2ccccc21,·,4%,-7%,-1%,·,1%
Cc1cc(C(=O)OCC(=O)NC2CCC(C)CC2)c(C)o1 (stereo not drawn),·,-3%,0%,0%,·,0%
COc1ccc(OC)c(NC(=O)CSc2nccn2-c2cc(C)cc(C)c2)c1,·,-4%,·,·,·,·
Cc1ccc2nc(-c3ccc(N4CCOCC4)cc3)c(Nc3ccccc3C)n2c1,·,1.9µM*,·,·,?,·
Cc1ccc(OCn2c(=O)sc3ccccc32)cc1,-1%,24µM*,16µM*,?,?,?
CN(C)c1cc(N/N=C\c2ccccc2)nc(N(C)C)n1,-2%,?,-8%,-10%,·,10%
COc1cccc(/C=N/NC(=O)C[n+]2ccccc2)c1OC,0%,-1%,-3%,-3%,-6%,0%
Cc1c(C(=O)N2c3ccccc3CC2C)oc2ccccc12 (stereo not drawn),·,4.8µM*,?,2.8µM*,·,24%
O=C1NC(=O)/C(=C\c2ccc(OCc3ccccc3)cc2)S1,·,19µM*,11%,16%,·,4%
CCOc1ccc(NC(=O)Cn2cc(C(=O)c3ccc(C)c(C)c3)c(=O)c3cc4c(cc32)OCCO4)cc1,·,-4%,·,·,-14%,·
CCOC(=O)c1c(C)c(-c2ccccc2)n(CC(=O)Nc2cccc(C)c2C)c1C,·,-8%,·,·,-7%,·
OCCOCCNc1ncnc2c1cnn2-c1ccccc1,1%,?,-3%,?,-18%,2.2µM*
CCCCc1ccc(/C=C2\C(=O)c3ccccc3C(O)=C2C(=O)OCC)cc1,-5%,11µM*,1%,-2%,8%,-1%
CCC(C)Sc1c(C(C)C)cnc2c1c(=O)n(C)c(=O)n2C (stereo not drawn),·,-8%,·,·,·,·
O=C(Nc1nccs1)c1ccc(N2C(=O)C3CCCCC3C2=O)cc1 (stereo not drawn),-4%,21µM*,?,16%,23%,11%
Cc1ccc(NC(=O)c2cccc3cccnc23)cc1,·,5.4µM*,?,1.6µM*,·,2.5µM*
CS(=O)(=O)N1CCN(C(=O)c2cc(-c3cccnc3)nc3ccc(Br)cc23)CC1,1%,-13%,-5%,1%,-9%,-2%
Cc1ccc(C)c(NC(=O)c2cnc3sc(N4CCOCC4)nn3c2=O)c1,·,-1%,·,·,·,·
Cc1ccnc(SCC(=O)c2ccc(Br)cc2)c1C#N,-1%,21µM*,12%,2.8µM*,14µM*,3.5µM*
COc1ccc(C(=O)NC(C(=O)N2CCc3ccccc32)C(C)C)cc1 (stereo not drawn),-1%,1%,14%,0%,·,2%
CN=C1S/C(=C\c2ccc(N3CCCC3)c(F)c2)C(=O)N1C,1%,4.8µM*,?,?,?,27%
CCCCOC(=O)Nc1nnc(C(C)C)s1,0%,?,?,2.2µM*,?,2.8µM*
CCOc1ccc(OCCSc2nnnn2-c2ccccc2)cc1,1%,?,6%,6%,·,9%
SMILES,KinaseGlo FLuc,FLuc counter,ELG1 genotox,Rab9 promoter act,SMN2 splice up,NPC1 promoter act
COc1ccc(-c2ccc(OC)c([C@H]3[C@H]4C=CC[C@@H](C)[C@@H]4C(=O)N3Cc3ccccc3)c2)cc1C,·,0%,4%,-9%,·,-8%
COc1cccc(-c2ccc(SCC(=O)N3CCc4ccccc43)nn2)c1,1%,21µM*,1%,-3%,25%,-1%
O=C(CSC(=S)N1CCCC1)c1ccccc1,·,1.1µM*,0.58µM*,0.4µM*,·,0.63µM*
CCCN(C(=O)c1cc2c(=O)oc3ccccc3c2s1)c1ccc(CC)cc1,·,-1%,·,·,5%,·
O=C(c1cc2ccccc2oc1=O)N(Cc1ccc(F)cc1)C1CCS(=O)(=O)C1 (stereo not drawn),·,19µM*,?,3.2µM*,·,?
COc1ccc(CCN2CCCC(CN(C)C(=O)c3ccoc3)C2)cc1 (stereo not drawn),·,15µM*,16µM*,2.2µM*,·,2.5µM*

# Source: PubChem (National Center for Advancing Translational Sciences (NCATS))
